p53 reactivation – qHTS assay for re-activators of p53 using a Luc reporter; H1299 p53-A138V BP100-luciferase reporter, luminescence, 24 h; Potency, µM (series often up to 92.2 µM), for inactives: at the top dose activity change, positive = activation, actives largely listed as activators; 320,000 compounds, 0.063% hits; AID 504706, 2011; also: % of control where 0% means no effect; nearly all actives have a fitted effect of over 45% in size
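H1299 (p53-null), stable ts p53-A138V + BP100-Luc; 1000 cells/well, Opti-MEM/10% FBS; cpd 4 pt, 1:5; 24 h, 37 deg C, 5% CO2; detection reagent 10 min RT; luminescence.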
MCF10A rerep – A quantitative high throughput screen for small molecules that induce DNA re-replication in MCF 10a normal breast cells. MCF 10A DNA re-replication, Hoechst nuclear intensity, 48 h. Potency, µM (titrated, usually from 46.1 µM), for the others: at the top dose activity, positive = re-replication, most hits filed as activators. 350,000 compounds, 2.9% hits; also: % of control where 0% means no effect; nearly all actives have a fitted effect of over 50% in size
SW480 rereplic – A quantitative high throughput screen for small molecules that induce DNA re-replication in SW480 colon adenocarcinoma cells. SW480 DNA re-replication, Hoechst DNA content imaging, 48 h. Potency, µM (top dose mostly 46.1 µM), inactives show at the highest dose re-replication activation, most hits filed as activators. 340,000 compounds, 1.8% hits; also: % of control where 0% means no effect; nearly all actives have a fitted effect of over 55% in size
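Image-based DNA-content assay: after two days of treatment, nuclei were labelled with the DNA dye Hoechst and imaged, and hits were compounds raising the count of nuclei showing high fluorescence intensity.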
ELG1 repair inh – qHTS screen for small molecules that inhibit ELG1-dependent DNA repair in human embryonic kidney (HEK293T) cells expressing luciferase-tagged ELG1; Potency, µM (doses to about 46.1 µM), for the others: at the highest dose activity change, negative = inhibition, usual class: inhibitors; HEK293T ELG1-luciferase reporter, luminescence, 16 h; DNA damage induced by 5-fluorouridine; 330,000 compounds, 2.3% hits; also: % is scaled to controls: 0 for no effect and ±100 for the full control effect; nearly all actives have a fitted effect of over 55% in size
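Reporter activity after DNA damage by 5-fluorouridine is monitored. Compound-treated cells incubate 16 hr at 37 °C, then ONE-Glo is added for 30 min before luminescence reading.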
ELG1 genotoxic – qHTS screen for small molecules that induce genotoxicity in human embryonic kidney (HEK293T) cells expressing luciferase-tagged ELG1; HEK293T ELG1-luciferase reporter, luminescence, 16 h; Potency, µM (doses to about 46 µM), for inactives: at the highest dose activity change, positive = activation, actives largely listed as activators; 330,000 compounds, 1.3% hits; AID 504466, 2011; also: % of control where 0% means no effect; nearly all actives have a fitted effect of over 60% in size
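ELG1-luciferase HEK293T cells, 2,000/well; compound pinned in; 16 hr, 37 °C, 5% CO2; ONE-Glo, 30 min RT; luminescence on CCD imager.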
A-T KAP1 phos – qHTS Assay for Identifying a Potential Treatment of Ataxia-Telangiectasia. 320,000 compounds, 0.19% hits. F2112 A-T fibroblasts, KAP-1 phosphorylation AlphaLISA; neocarzinostatin DNA damage 30 min before lysis. Potency, µM (series often up to 57.5 µM), for inactives: at the highest dose activation, usual class: activators; also: % of control where 0% means no effect; nearly all actives have a fitted effect of over 45% in size
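hTERT-immortalized A-T patient fibroblasts (F2112), 500 cells/well in OPTI-MEM, 1% FBS, got compounds for 60 min, then NCS for 30 min at 37C. Lysates were then assayed for phospho-KAP-1 by AlphaLISA (anti-pKAP1 donor, anti-KAP1 acceptor beads), 6 hr at 25C.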
* marks the source's active call; other numbers are inactive results; ? = inconclusive; / = not tested or not shown; [ ] = remark or other dose. Rows were chosen to be rich in hits. Some 7.1% of all compounds tested hit in one or more screens of this group. Calls follow the shape of the dose curve; as a rule, active = well fitted curve in the direction sought with a large enough effect; inconclusive = small, poorly fitted or top-dose-only effect, or another doubt; inactive = no such curve, though single readings can be large; an effect the other way counts as inactive or inconclusive. Potency is read from the fitted curve at half-maximal effect.

SMILES	p53 reactivation	MCF10A rerep	SW480 rereplic	ELG1 repair inh	ELG1 genotoxic	A-T KAP1 phos
CC(=O)C1(C)C(=O)N(c2ccc(C)cc2)C(=O)N1c1ccc(C)cc1 (stereo unspecified)	/	-0.7%	15.3%	/	/	/
O=C(N/N=C/c1ccc2c(c1)OCO2)c1cc(-c2ccc(F)cc2)nc2ccccc12	29.4%	3.66µM*	?	-1.2%	1.3%	/
COc1ccc(C(C)NC(=O)c2ccncc2)cc1OC (stereo unspecified)	-5.7%	-3.2%	?	12.6%	4.7%	10.3%
COCCCNC(=O)C[C@H]1C[C@H](C(=O)N(C(C)C)C(C)C)[C@@]2(C)c3[nH]c4ccc(Cl)cc4c3CCN2C1=O	-2.7%	-0.7%	-55.6%	-15.1%	-0.1%	7.8%
CCc1ccc(NC(=O)c2onc(C)c2Cl)cc1	?	4.5%	?	?	5.17µM*	1.2%
CN1/C(=C/C2CC(=O)N(c3cccc4ccccc34)C2=O)C(C)(C)c2ccccc21 (stereo unspecified)	0.8%	?	18.4µM*	-6.8%	-0.7%	-1.5%
COC(=O)[C@@]12CCCN1[C@H](c1ccc(-c3ccc4c(c3)OCO4)cc1)[C@H]1C(=O)N(C)C(=O)[C@H]12	0.0%	-1.5%	12.2%	1.5%	-0.8%	-2.6%
Cc1cccc(N2CCN(Cc3ccoc3)CC2)c1C	4.5%	20.6µM*	?	4.4%	3.9%	/
Cc1ccc(/C=N/NC(=O)c2ccncc2)s1	2.4%	-5.0%	-7.7%	0.6%	2.8%	-7.8%
COc1cccc(C2CC(c3c(-c4ccccc4)c4cc(Cl)ccc4[nH]c3=O)=NN2S(C)(=O)=O)c1OC (stereo unspecified)	-6.8%	?	?	23.1µM*	-17.3%	-0.4%
COc1cc(/C=C2/SC(=O)NC2=O)ccc1Oc1ccc([N+](=O)[O-])cc1[N+](=O)[O-]	-5.6%	?	13µM*	15.4%	-4.7%	22.7%
CCOc1ccc(N(CC(=O)NCc2ccco2)C(=O)CCC(=O)Nc2nccs2)cc1	8.7%	-3.1%	-8.6%	1.4%	0.1%	-2.3%
CCCC(=O)NC1=C(Cl)C(=O)c2ccccc2C1=O	/	?	6.51µM*	/	/	/
COc1ccc(NC(=O)N2CCNC(=O)C2CC(=O)Nc2ccc(F)cc2)cc1 (stereo unspecified)	3.7%	-4.5%	-4.6%	0.3%	-0.2%	-1.0%
O=C(NCCc1ccccc1)c1cc([N+](=O)[O-])ccc1N1CCOCC1	8.0%	0.9%	4.2%	12.0%	-2.8%	9.9%
O=C(NC12CC3CC(CC(C3)C1)C2)N1CCN(C2CCCCC2)CC1	5.2%	2.06µM*	-1.4%	-6.1%	-2.5%	-1.8%
Cc1cc(=O)oc2cc(OCC(=O)N3c4ccccc4CC3C)ccc12 (stereo unspecified)	3.7%	2.51µM*	1.64µM*	?	14.2%	-2.0%
CC(=O)Nc1ccc2c(c1)OCO2	1.2%	1.0%	-2.6%	5.7%	-0.7%	-4.5%
COC(=O)c1sc2nc(C)nc(SCC(=O)Nc3sccc3C(N)=O)c2c1C	-3.7%	-0.5%	-3.6%	?	-3.7%	3.0%
COc1ccc(OCC(=O)NC2CCCN(Cc3ccc(Cl)cc3)C2)cc1 (stereo unspecified)	-15.6%	6.9%	103.5%	8.2µM*	-17.1%	13.3%
Nc1c(C2CCCCC2)c(=O)on1C(=O)c1ccccc1	/	14.6µM*	6.1%	/	/	/
COc1ccc(CNC(=O)C(C)OC(=O)CO/N=C(\C)c2ccc3c(c2)OCO3)cc1 (stereo unspecified)	6.4%	?	?	10.1%	-2.4%	9.0%
COC(=O)c1sc(NC(=O)c2oc3ccccc3c2C)nc1C	23.9%	0.3%	-0.7%	?	2.31µM*	3.8%
O=C1COc2ccc(C(=O)COC(=O)c3ccc(F)cc3Cl)cc2N1	29.1%	2.0%	-4.3%	-7.0%	-0.4%	26.2%
CCCNC(=O)C(Cc1cccc(Cl)c1)NC(=O)c1ccccc1 (stereo unspecified)	17.3%	-2.0%	?	20.2%	1.3%	-15.2%
SMILES	p53 reactivation	MCF10A rerep	SW480 rereplic	ELG1 repair inh	ELG1 genotoxic	A-T KAP1 phos
Cc1nc(SCC(=O)N2CC(=O)Nc3ccccc32)nc(C)c1C	0.7%	0.0%	-9.9%	3.3%	3.2%	0.0%
CN1C=CC(=O)[C@@H](OC(=O)Nc2ccc(Br)cc2)[C@H]1c1ccccc1Br	/	13.3%	?	/	/	/
COc1ccc(-c2noc(-c3ccccc3F)n2)cc1	?	2.5%	3.4%	?	1.64µM*	9.8%
CCC(C)c1ccc(S(=O)(=O)N2CCN(C(=O)COc3ccc4c(C)cc(=O)oc4c3)CC2)cc1 (stereo unspecified)	1.1%	2.2%	-0.6%[9.22 µM]	8.2µM*	-0.2%	/
Cc1cc(C)c(COc2ccc(/C=N/n3c(C)n[nH]c3=S)cc2)c(C)c1	8.6%	13µM*	-79.9%	-4.7%	2.5%	-5.8%
O=C(COC(=O)c1ccc2ccccc2n1)Nc1ccccc1F	3.4%	-5.5%	-0.5%	-5.5%	0.7%	10.5%
C/C(O)=C(\C#N)c1nc2ccccc2[nH]1	3.3%	11.9%	-14.2%[9.22 µM]	-5.6%	-0.4%	0.6%
CCn1c2ccccc2c2nnc(SCCCn3c(=O)[nH]c4ccccc43)nc21	0.0%	?	?	23.1µM*	-30.5%	-4.1%
N=c1c(C(=O)NC2CCCC2)cc2c(=O)n3ccccc3nc2n1CC1CCCO1 (stereo unspecified)	-3.8%	?	?	8.0%	-3.3%	2.4%
O=C(NCc1cccnc1)c1cc(-c2ccccc2)on1	23.9%	-0.2%	-3.8%	?	20.6µM*	-2.1%
O=C(Nc1ccccc1N1CCOCC1)c1cc(-c2ccncc2)nc2ccccc12	-4.3%	18.2%	8.3%	14.6µM*	-11.8%	-3.3%
CC1CCN(C(=O)c2[nH]cnc2C(=O)NCCCCCNC(=O)OC(C)(C)C)CC1	10.4%	-1.8%	-8.2%	-8.9%	-4.1%	16.4%
C=C(C)c1cccc(C(C)(C)NC(=O)Nc2ccc(OC)nc2)c1	12.8%	5.6%	22.8%	0.6%	-0.3%	-4.3%
O=C(COc1ccc(Cl)c(Cl)c1)NN1C(=O)C2C(C1=O)C1C=CC2C12CC2 (stereo unspecified)	-5.2%	21.9%	1.03µM*	10.3%	0.0%	-1.3%
CC(=O)c1c(C(C)=O)c(C)n(Cc2ccccc2)c1C	2.0%	28.5%	-7.0%	?	-5.6%	-8.2%
CC(C)NC(=O)NC(=O)COC(=O)c1c2c(nc3ccccc13)CCC2	0.4%	23.1µM*	0.0%	23.1µM*	-45.8%	-5.1%
Cc1ccc(/C=N/NC(=O)c2cc(-c3ccccc3)nc3ccccc23)o1	-1.2%	5.8µM*	?	-25.3%	0.6%	-17.1%
